Experimental findings from PubChem BioAssay AID602393 (Broad Institute, 2012) are described below.

About 7,000 (2%) of roughly 350,000 compounds were called active. Shown is part of a subset that was picked to be rich in actives. Values without a mark were called inactive. Cut-off read from the data, not from the text of the source: active = activation above about 40%; inconclusive = no clear call, values can overlap the other calls; inactive = below that.

The experiment can be described thus: raisers of Bmi1 knock-in reporter signal – mouse ES cells, Bmi1 luciferase knock-in, single point, esBAF inhibitor project, primary screen (AID 602393).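 Note: 0% = median of the plate's neutral control wells and 100% = double that signal; a rise in the Bmi1 reporter signal indicates esBAF inhibition.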 The note with it: 24 h, at 12.5 µM, stronger effect = higher value, 100% = twice the neutral-well signal.
`CC(C)c1ccc(C(=O)NCCCc2ccccc2)cc1`: the reporter increase is 55.1% (active).
For the compound `C[C@H](CO)N1C[C@H](C)[C@@H](CN(C)Cc2ccc(C(=O)O)cc2)Oc2ccc(NS(=O)(=O)c3cn(C)cn3)cc2CC1=O`, the reporter increase was -1.15%.
In the case of `CCCNC(=O)N1C[C@@H](C)[C@@H](OC)CN(C)C(=O)c2ccc(NC(=O)CCC)cc2OC[C@H]1C` it was -1.55%; in that of `Cc1ccc(-c2ccc3c(c2)O[C@H](CN(C)C(=O)Nc2ccccc2)[C@@H](C)CN([C@@H](C)CO)S3(=O)=O)cc1`, -1.56%; in that of `O=C(NNC(=O)c1ccco1)Nc1ccccc1`, 0.317%.
With `CNC[C@@H]1Oc2ccc(NS(=O)(=O)c3c(C)noc3C)cc2CC(=O)N([C@@H](C)CO)C[C@@H]1C`, the reporter increase is 1.22%.
In the case of `COc1cccc(S(=O)(=O)N[C@@H]2CC[C@H](CCNC(=O)Cc3ccncc3)O[C@@H]2CO)c1` it was 3.37%.
For the compound `CN(C)C(=O)C[C@H]1CC[C@@H](NC(=O)Nc2cccc(F)c2)[C@H](CO)O1`, the reporter increase was -0.909%.
In the case of `Cc1csc(NC(=O)NC2(C(F)(F)F)Oc3ccccc3O2)n1` it was -3.69%; in that of `C[C@@H]1CN([C@H](C)CO)C(=O)c2cc(-c3ccc(F)cc3)cnc2O[C@@H]1CN(C)C(=O)C1CCC1`, -5.57%; in that of `CCCn1nnnc1NC(=O)COc1ccc(Cl)cc1C`, -3.97%.
The value for `O=S(=O)(Nc1ncnc2sccc12)c1cccc(F)c1` was -8.41%; that for `Cc1ccc2nc(/C(C#N)=C\c3ccc(OC(=O)c4cccs4)cc3)[nH]c2c1` was 113% (active); that for `O=C(C[C@@H]1C=C[C@H](NC(=O)C2CCOCC2)[C@H](CO)O1)NCc1ccncc1` was 5.38%.
In the case of `CSc1ccccc1NC(=O)c1cc(C2CC2)on1`, the reporter increase was 53.9% (active).
As for `COc1ccc(-n2cnc3cc(NCc4ccco4)ccc32)cc1`, the reporter increase is 56.7% (active).
`CC(OC(=O)CN1C(=O)COc2ccccc21)C(=O)NCc1ccc(F)cc1` (stereo unspecified): the reporter increase was -4.32%.
The value for `Cc1ccn(CCC(=O)N2c3ccccc3CC2C)n1` (stereo unspecified) was 0.95%; that for `COc1cccc(C(NC(C)=O)c2nc(-c3cnc4ccccc4c3)cs2)c1` (stereo unspecified) was -2.81%; that for `CCC(=O)N(C)C[C@@H]1Oc2cc(-c3ccc(C#N)cc3)ccc2S(=O)(=O)N([C@@H](C)CO)C[C@@H]1C` was 2.37%.
The value for `O=C(NCc1ccccc1)c1onc(CSc2nc3ccccc3[nH]2)c1C(=O)NCc1ccccc1` was -3.03%; that for `O=C(NCCc1ccc2c(c1)OCCO2)c1cc2ccccc2o1` was 24.4%.
The value for `Cc1noc(C)c1NC(=O)N(C)C[C@@H]1Oc2ccc(NS(C)(=O)=O)cc2C(=O)N([C@H](C)CO)C[C@@H]1C` was -2.07%; that for `CCN(CC)C(=O)C1=C(C)N(Cc2ccc(OC)cc2)C(=O)C(CC(=O)NCc2ccco2)C1` (stereo unspecified) was -3.89%.
For the compound `CCCNC(=O)C[C@H]1C[C@@H]2c3cc(NC(=O)C4CCOCC4)ccc3O[C@@H]2[C@H](CO)O1`, the reporter increase was -3.13%.
With `Fc1ccc2nc(N3CCCCC3)sc2c1`, the reporter increase is 45.1% (active).
The value for `CC(=O)N1[C@@H]2Cn3c(ccc(C4=CCCC4)c3=O)[C@H]1[C@@H](C(=O)NC1CCC1)[C@@H]2CO` was 1.06%; that for `O=C(Nc1cccc([N+](=O)[O-])c1)Nn1cnnc1` was 9.77%; that for `O=C(c1ccccc1)N1CC[C@H]2[C@H](CO)Nc3ccc(-c4ccc(F)cc4)cc3[C@H]21` was -5.91%.
Take `O=C(C1CCC1)N1CCCCN2[C@H](CO)[C@H](c3ccc(-c4cccc(F)c4)cc3)[C@H]2C1`: the reporter increase was -5.73%.
As for `CO[C@H]1CN(C)C(=O)c2ccc(NC(=O)c3cccc(F)c3)cc2OC[C@H](C)N(CC2CC2)C[C@@H]1C`, the reporter increase is 9.27%.
In the case of `c1ccc2cc3[nH]c(CN4CCCCC4)nc3cc2c1` it was 43.8% (active).
In the case of `C[C@@H]1CN([C@@H](C)CO)C(=O)Cc2cc(NC(=O)Nc3ccc4c(c3)OCO4)ccc2O[C@H]1CN(C)S(=O)(=O)c1ccc(F)cc1` it was -0.705%.
In the case of `COc1ccc(S(=O)(=O)Nc2ccc3c(c2)C(=O)N([C@@H](C)CO)C[C@H](C)[C@H](CN(C)Cc2ccc(C(=O)O)cc2)OCCCC[C@@H](C)O3)cc1` it was 6.21%.
As to `N#CCC(=O)NC(=O)NCC1CC1`, the reporter increase is 6.44%.
With `CCn1nnc(NC(=O)c2c(OC)cccc2OC)n1`, the reporter increase is 1.33%.
In the case of `CC(C)NC(=O)N[C@H]1C=C[C@H](CC(=O)NCCN2CCCC2)O[C@@H]1CO` it was -2.39%; in that of `CC(C)NC(=O)N(C)C[C@H]1Oc2ncc(C#CC3CC3)cc2C(=O)N([C@H](C)CO)C[C@@H]1C`, -3.17%; in that of `Cc1ccc(S(=O)(=O)N[C@H]2CC[C@H](CC(=O)NCc3ccccc3F)O[C@@H]2CO)cc1`, -2.95%.
Turning to `CC1CC(C)CN(CCCNC(=O)c2csc3c2CCCCC3)C1` (stereo unspecified), the reporter increase was -0.645%.
In the case of `Cn1cnc(S(=O)(=O)N2C[C@@H](O)COC[C@H]3O[C@H](CC(=O)N4CCN(c5ccccc5)CC4)CC[C@@H]32)c1`, the reporter increase is 0.849%.
The value for `O=C(CSCc1cccs1)N1CCCC1` was 33.4%.
In the case of `C[C@H](CO)N1C[C@H](C)[C@@H](CN(C)C)Oc2cc(C#Cc3ccccc3)ccc2S1(=O)=O` it was -3.93%; in that of `CC(=O)c1ccc(NC(=O)c2sc3nc4n(c(=O)c3c2C)CCCCC4)cc1`, 56.1% (active); in that of `CC(C)NC(=O)N(C)C[C@H]1Oc2ncc(C#CC3(O)CCCC3)cc2C(=O)N([C@H](C)CO)C[C@@H]1C`, 0.475%.
With `CCn1c(=N)n(CC(=O)c2cccc(OC)c2)c2ccccc21`, the reporter increase was 64.8% (active).
With `COC(=O)/C=C/C(=O)NCc1ccco1`, the reporter increase is 8.72%.
The value for `O=[N+]([O-])c1ccc2c(c1)Nc1nc3ccccc3nc1N2` was 47.3% (active).
In the case of `COc1ccc2cc(C(=O)O)n(CC(=O)c3ccccc3)c2c1` it was -1.55%; in that of `Cc1noc(C)c1S(=O)(=O)N(C)C[C@@H]1OCCCC[C@@H](C)Oc2ccc(NC(=O)c3ccccc3)cc2C(=O)N([C@@H](C)CO)C[C@@H]1C`, 4.85%; in that of `COc1cc(C=O)c(Br)cc1OCC(=O)NCc1ccccc1`, 0.717%.
